# Where “and” joins values, the source holds several entries; their conditions need not be identical. Equal entries are not always repeated. Records with an inconclusive call do not appear. A call without a number means that no potency is given here. Calls of active or inactive are those of the source. Unless noted, calls follow the shape of the dose curve; as a rule, active = well fitted curve in the direction sought with a large enough effect; inconclusive = small, poorly fitted or top-dose-only effect, or another doubt; inactive = no such curve, though single readings can be large; an effect the other way counts as inactive or inconclusive.
# Tests used:
# [1] = qHTS assay for measurement of the activity of small molecule inhibitors on Zika virus induced Caspase-3 activity in human astrocytoma cells (AID 1224859)
# In short: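 Human SNB-19 astrocytoma cells in RPMI 1640 with 10% FBS receive compound one hour ahead of Zika virus at 2 FFU/cell. After 6 h infection, caspase-3/7 activity is detected by Caspase-Glo luminescence.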
# [2] = qHTS Screen of the MIPE 4.0 Collection Against Ewings Sarcoma (TC32) (AID 1259256); also: nearly all actives have a fitted effect of over 45% in size; also: potency is read from the fitted curve at half-maximal effect
# In short: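 Compound titrations go onto adherent log-phase cells 4 h after seeding, incubate 48 h at 37C, then CellTiter-Glo luminescence reports viability relative to DMSO and cell-free controls.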
# [3] = P-glycoprotein substrates identified in KB-8-5-11 adenocarcinoma cell line, qHTS therapeutic library screen (AID 1346987); also: nearly all actives have a fitted effect of over 65% in size; also: potency is read from the fitted curve at half-maximal effect
# In short: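 Luminescence from CellTiter-Glo, read 5 min after addition, quantified survival of KB-8-5-11 (P-gp-overexpressing) cells exposed to compounds for 72 h. AC50 was derived from concentration-response curves.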
# [4] = NS1 protein of Zika virus - qHTS assay to identify small molecule inhibitors in human HEK 293 cells (AID 1347053); also: nearly all actives have a fitted effect of over 55% in size; also: potency is read from the fitted curve at half-maximal effect
# In short: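 In this cell-based screen, HEK 293 cultures received compound for one hour before Zika MR766 at MOI = 0.5. NS1 was quantified 24 hours later by TR-FRET, normalized to virus-free wells and infected wells.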
# [5] = qHTS of pediatric cancer cell lines to identify multiple opportunities for drug repurposing: Primary screen for TC32 cells (AID 1347089); also: nearly all actives have a fitted effect of over 60% in size; also: potency is read from the fitted curve at half-maximal effect
# In short: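 A viability screen of TC32 cells was run over 48 h, with primary MIPE doses spanning 0.78 nM–46 µM and NPC doses 0.59 nM–46 µM. ATP luminescence (CellTiter-Glo) served as the read-out.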
# [6] = qHTS of pediatric cancer cell lines to identify multiple opportunities for drug repurposing: Primary screen for DAOY cells (AID 1347090); also: nearly all actives have a fitted effect of over 55% in size; also: potency is read from the fitted curve at half-maximal effect
# In short: (§1)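 Eight- or eleven-point concentration series, 48 h treatment at 37 degrees C in growth media; readout CellTiter-Glo luminescence. Potency and efficacy were taken from the concentration-response curves.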
# [7] = qHTS of pediatric cancer cell lines to identify multiple opportunities for drug repurposing: Primary screen for SJ-GBM2 cells (AID 1347091); also: potency is read from the fitted curve at half-maximal effect
# In short: as §1
# [8] = qHTS assay to identify small molecule inhibitors of chordoma cells - UCH-2 (AID 1259356); also: series mostly up to about 46 µM
# [9] = target: Atrial natriuretic peptide receptor 1 (Homo sapiens) (UniProt P16066); assay: Natriuretic polypeptide receptor (hNpr1) antagonism - Pilot screen (AID 1347049; calls by dose curve;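 also: HEK293 cells with hNpr1 and GloSensor cGMP luciferase stimulated by 0.1 nM hNppA; agonist-evoked cGMP luminescence read 20 min after hNppA addition; series mostly up to about 58 µM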)
# Atrial natriuretic peptide receptor 1 (Homo sapiens), sequence (P16066 whole entry, looked up): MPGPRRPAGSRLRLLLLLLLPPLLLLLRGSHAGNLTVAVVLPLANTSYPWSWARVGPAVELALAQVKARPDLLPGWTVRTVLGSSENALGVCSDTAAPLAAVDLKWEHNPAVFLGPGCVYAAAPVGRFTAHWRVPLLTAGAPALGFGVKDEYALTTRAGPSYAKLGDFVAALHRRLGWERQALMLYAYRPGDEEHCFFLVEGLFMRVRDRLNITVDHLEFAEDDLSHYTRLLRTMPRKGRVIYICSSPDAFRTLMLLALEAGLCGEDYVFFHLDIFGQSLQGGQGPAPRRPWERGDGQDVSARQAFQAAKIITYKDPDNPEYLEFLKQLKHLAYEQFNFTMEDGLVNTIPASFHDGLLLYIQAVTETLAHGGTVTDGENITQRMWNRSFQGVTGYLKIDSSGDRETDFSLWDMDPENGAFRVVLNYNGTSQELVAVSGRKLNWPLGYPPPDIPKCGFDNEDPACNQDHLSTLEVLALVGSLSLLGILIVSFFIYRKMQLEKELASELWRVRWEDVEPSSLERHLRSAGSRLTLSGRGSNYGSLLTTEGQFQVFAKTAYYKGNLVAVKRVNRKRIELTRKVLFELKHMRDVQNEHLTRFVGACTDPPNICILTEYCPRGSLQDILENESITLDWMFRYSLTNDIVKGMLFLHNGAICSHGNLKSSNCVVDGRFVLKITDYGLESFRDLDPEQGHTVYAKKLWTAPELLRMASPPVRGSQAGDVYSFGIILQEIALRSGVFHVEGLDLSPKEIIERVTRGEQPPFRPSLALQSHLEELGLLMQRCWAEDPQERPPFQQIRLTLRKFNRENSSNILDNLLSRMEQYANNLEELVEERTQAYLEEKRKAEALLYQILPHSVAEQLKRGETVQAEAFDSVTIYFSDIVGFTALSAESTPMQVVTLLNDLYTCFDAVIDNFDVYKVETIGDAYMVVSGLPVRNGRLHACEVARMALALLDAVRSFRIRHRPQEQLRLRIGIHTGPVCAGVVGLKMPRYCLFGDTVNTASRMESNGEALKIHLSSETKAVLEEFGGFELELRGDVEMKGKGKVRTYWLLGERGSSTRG
# In short: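 Cells expressing receptor plus cGMP biosensor are seeded and incubated overnight at 37C, then loaded with GloSensor reagent (2% final) at room temperature for 2 h. Library compounds go on for 30 min. A pre-read precedes agonist (hNppA, 0.1 nM final) and a 20-min readout.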
# [10] = target: Atrial natriuretic peptide receptor 2 (Homo sapiens) (UniProt P20594); assay: Natriuretic polypeptide receptor (hNpr2) antagonism - Pilot subtype selectivity assay (AID 1347050; calls by dose curve)
# Atrial natriuretic peptide receptor 2 (Homo sapiens), sequence (P20594 whole entry, looked up): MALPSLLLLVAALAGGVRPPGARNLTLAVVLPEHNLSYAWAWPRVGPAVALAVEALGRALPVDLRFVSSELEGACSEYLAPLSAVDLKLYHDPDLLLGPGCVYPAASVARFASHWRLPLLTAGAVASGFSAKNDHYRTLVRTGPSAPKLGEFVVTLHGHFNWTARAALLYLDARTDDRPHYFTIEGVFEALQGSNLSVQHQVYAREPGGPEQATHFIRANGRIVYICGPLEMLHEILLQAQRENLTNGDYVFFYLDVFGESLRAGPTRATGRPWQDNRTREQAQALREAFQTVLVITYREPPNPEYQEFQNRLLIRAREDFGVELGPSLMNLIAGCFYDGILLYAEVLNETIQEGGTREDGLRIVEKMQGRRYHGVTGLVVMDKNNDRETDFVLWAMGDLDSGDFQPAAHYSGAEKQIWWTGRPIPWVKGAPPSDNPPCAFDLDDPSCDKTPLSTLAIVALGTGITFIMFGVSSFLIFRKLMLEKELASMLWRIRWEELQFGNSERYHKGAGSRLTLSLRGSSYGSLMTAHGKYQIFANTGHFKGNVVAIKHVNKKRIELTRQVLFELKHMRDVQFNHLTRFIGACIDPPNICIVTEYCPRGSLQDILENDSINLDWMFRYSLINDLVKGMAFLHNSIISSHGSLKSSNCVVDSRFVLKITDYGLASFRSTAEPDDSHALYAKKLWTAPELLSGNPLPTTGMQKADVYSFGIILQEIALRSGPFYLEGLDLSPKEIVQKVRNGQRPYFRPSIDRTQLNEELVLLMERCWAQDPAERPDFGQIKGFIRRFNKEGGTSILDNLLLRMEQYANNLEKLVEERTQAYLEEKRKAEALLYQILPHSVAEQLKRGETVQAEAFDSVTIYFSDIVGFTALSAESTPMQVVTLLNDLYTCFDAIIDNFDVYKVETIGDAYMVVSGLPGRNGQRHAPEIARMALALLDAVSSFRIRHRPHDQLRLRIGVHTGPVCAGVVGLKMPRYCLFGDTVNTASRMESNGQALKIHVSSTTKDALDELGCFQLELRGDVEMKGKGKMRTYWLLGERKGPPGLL
# In short: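 Read-out: GloSensor luminescence (CCD imager), baseline vs post-stimulation. HEK293 cells expressing hNpr2; compounds pre-incubated 30-50 min at ambient temperature; hNppC 1 nM final, 20 min.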
# [11] = target: Parathyroid hormone/parathyroid hormone-related peptide receptor (Homo sapiens) (UniProt Q03431); assay: qHTS for PTHR1 Agonists: Optimization Screen against the NCGC LOPAC library (AID 1347079);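 also: GloSensor cAMP luminescence in HEK-293 GP2 cells expressing human PTHR1 with IBMX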
# Parathyroid hormone/parathyroid hormone-related peptide receptor (Homo sapiens), sequence (Q03431 whole entry, looked up): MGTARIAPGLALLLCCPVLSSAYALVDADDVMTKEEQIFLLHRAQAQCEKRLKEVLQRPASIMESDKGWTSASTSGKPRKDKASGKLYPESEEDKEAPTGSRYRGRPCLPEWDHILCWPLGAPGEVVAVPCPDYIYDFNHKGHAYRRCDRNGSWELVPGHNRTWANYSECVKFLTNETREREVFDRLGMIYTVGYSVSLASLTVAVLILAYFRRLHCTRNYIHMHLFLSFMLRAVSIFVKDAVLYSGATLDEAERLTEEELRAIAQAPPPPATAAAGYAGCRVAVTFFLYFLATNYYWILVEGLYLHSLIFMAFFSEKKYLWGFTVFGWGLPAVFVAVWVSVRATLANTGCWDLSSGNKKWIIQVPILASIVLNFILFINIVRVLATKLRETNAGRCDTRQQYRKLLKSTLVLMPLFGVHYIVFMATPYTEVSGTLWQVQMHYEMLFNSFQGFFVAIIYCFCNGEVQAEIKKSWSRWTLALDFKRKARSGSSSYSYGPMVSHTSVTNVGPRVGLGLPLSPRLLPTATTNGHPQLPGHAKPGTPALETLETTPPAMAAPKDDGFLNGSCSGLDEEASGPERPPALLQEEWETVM
# In short: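 HEK-293 GP2 cells, PTHR1 + GloSensor cAMP; 3000 cells/well, o/n. Luciferin + IBMX 0.5mM each (stock), 1 hr 37C. Cpd titration, 1 hr 37C. Lum after 15 min RT. Ctrl M-PTH(1-15) top 10uM.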
# [12] = Natriuretic polypeptide receptor (hNpr1) antagonism - Pilot counterscreen GloSensor control cell line (AID 1347045; calls by dose curve; also: series mostly up to about 38 µM)
# In short: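 Cells were first seeded and incubated overnight at 37C, then loaded with 2% GloSensor substrate for 2 h. Compounds were added for 30 min at room temperature, followed by a baseline read, 50 uM SNP and a final read after 20 min.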
# [13] = target: T1, Tyrosine-protein phosphatase non-receptor type substrate 1 (Homo sapiens) + Leukocyte surface antigen CD47 (Homo sapiens) (UniProt P78324+Q08722); assay: CD47-SIRPalpha protein protein interaction - LANCE assay qHTS validation (AID 1347057; active = well fitted curve in the direction sought with a large enough effect in the signal ratio, with a control signal flat, not every such curve was filed as active; the % refers to the signal ratio; also: series mostly up to about 38 µM)
# T1 sequence (P78324 whole entry, looked up, the tested form may be a part): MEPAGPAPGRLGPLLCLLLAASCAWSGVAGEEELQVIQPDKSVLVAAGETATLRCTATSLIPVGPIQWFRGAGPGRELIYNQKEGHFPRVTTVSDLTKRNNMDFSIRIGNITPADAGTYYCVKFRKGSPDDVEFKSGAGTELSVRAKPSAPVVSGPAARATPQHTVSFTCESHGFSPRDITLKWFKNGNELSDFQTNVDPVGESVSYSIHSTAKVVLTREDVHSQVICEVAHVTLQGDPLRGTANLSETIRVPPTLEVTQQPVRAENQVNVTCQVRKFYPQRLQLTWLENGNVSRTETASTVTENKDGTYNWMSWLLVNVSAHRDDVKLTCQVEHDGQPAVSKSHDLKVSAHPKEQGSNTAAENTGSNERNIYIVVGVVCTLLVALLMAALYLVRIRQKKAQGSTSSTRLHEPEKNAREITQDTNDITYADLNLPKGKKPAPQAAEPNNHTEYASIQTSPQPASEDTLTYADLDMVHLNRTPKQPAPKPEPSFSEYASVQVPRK
# T1 sequence (Q08722 whole entry, looked up, the tested form may be a part): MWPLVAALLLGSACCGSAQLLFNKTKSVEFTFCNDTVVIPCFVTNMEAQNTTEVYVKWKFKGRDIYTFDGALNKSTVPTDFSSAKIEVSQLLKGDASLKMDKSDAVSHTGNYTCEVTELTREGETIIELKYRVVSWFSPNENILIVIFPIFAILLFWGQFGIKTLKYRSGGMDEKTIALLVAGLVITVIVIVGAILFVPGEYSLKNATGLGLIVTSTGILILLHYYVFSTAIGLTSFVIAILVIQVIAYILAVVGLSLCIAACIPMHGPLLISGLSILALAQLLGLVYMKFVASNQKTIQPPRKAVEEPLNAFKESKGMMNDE
# In short: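 Inhibition of soluble CD47/SIRPalpha ectodomain association by titrated compounds, measured as 665/615 nm time-resolved FRET ratio after sequential 30 min room-temperature incubations.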
# [14] = target: T1, Tyrosine-protein phosphatase non-receptor type substrate 1 (Homo sapiens) + Leukocyte surface antigen CD47 (Homo sapiens); assay: CD47-SIRPalpha protein protein interaction - HTRF assay qHTS validation (AID 1347058; active = well fitted curve in the direction sought with a large enough effect in the signal ratio, not every such curve was filed as active; the % refers to the signal ratio; also: series mostly up to about 38 µM)
# In short: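 Soluble extracellular domains (6His-CD47, Avi-tag-biotinylated SIRPalpha) in PBS pH 7.4 with 0.05% IGEPAL CA-630. Compounds were preincubated 30 min at RT with CD47 and anti-His-Eu, then SIRPalpha and SAV-XL665 were added. TR-FRET 665/615 ratio.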
# [15] = target: T1, Tyrosine-protein phosphatase non-receptor type substrate 1 (Homo sapiens) + Leukocyte surface antigen CD47 (Homo sapiens); assay: CD47-SIRPalpha protein protein interaction - Alpha assay qHTS validation (AID 1347059);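 also: bead proximity luminescence from CD47 binding SIRPalpha after compound preincubation with SIRPalpha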
# In short: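 In PBS (pH 7.4) with 0.05% IGEPAL CA-630, compound is preincubated with biotin-Avi-SIRPalpha ectodomain before His-CD47 ectodomain and affinity beads are added. Light-protected room-temperature incubations; AlphaScreen readout.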
# [16] = P-glycoprotein substrates identified in KB-3-1 adenocarcinoma cell line, qHTS therapeutic library screen (AID 1346986); also: nearly all actives have a fitted effect of over 60% in size
# In short: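 72 h cell-killing screen, 500 cells/well, CellTiter-Glo luminescence. Paired lines KB-3-1/KB-8-5-11; P-gp dependence checked by tariquidar co-treatment and HEK-293 MDR-19 versus empty-vector cells.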
SMILES,Potency [1],Potency [2],Potency [3],Potency [4],Potency [5],Potency [6],Potency [7],outcome [8],outcome [9],outcome [10],outcome [11],Potency [12],outcome [13],outcome [14],outcome [15],Potency [16]
COc1ccc2c(Oc3ccc(NC(=O)c4c(C)n(CC(C)(C)O)n(-c5ccccc5)c4=O)nc3)ccnc2c1,inactive,18.7 µM (active),inactive,inactive,inactive,inactive,0.469 µM (active),,,,,,,,,
Cc1cccc(C)c1OCC(C)N (stereo unspecified),inactive,,inactive,inactive,inactive,inactive,inactive,inactive,inactive,inactive,inactive,,,,,
Cc1[nH]c(C=C2C(=O)Nc3ccc(S(=O)(=O)Cc4c(Cl)cccc4Cl)cc32)c(C)c1C(=O)N1CCC[C@H]1CN1CCCC1,inactive,37.2 µM (active),inactive,inactive,inactive,inactive,0.0332 µM (active),,,,,,,,,
CC(=O)N[C@@H](CS)C(=O)O,inactive,,inactive,inactive,inactive,inactive,inactive,inactive,inactive,inactive,inactive,inactive,inactive,inactive,inactive,
CCN(CC)CCNC(=O)c1ccc(N)cc1,inactive,,inactive,inactive,inactive,inactive,inactive,inactive,inactive,inactive,inactive,inactive,inactive,inactive,inactive,inactive
CCCNC(=O)NS(=O)(=O)c1ccc(Cl)cc1,inactive,,inactive,inactive,inactive,inactive,inactive,inactive,inactive,inactive,inactive,inactive,inactive,inactive,inactive,
COC(=O)[C@@H]1[C@H]2C[C@H]3c4[nH]c5ccccc5c4CCN3C[C@@H]2CC[C@@H]1O,inactive,,inactive,inactive,inactive,inactive,inactive,inactive,inactive,inactive,inactive,,,,,
O=C(O)c1ccc(-c2cc3cccnc3c(-c3ccc4nonc4c3)n2)cc1,inactive,26.4 µM (active),,23.5 µM (active),inactive,inactive,,,,,,,,,,
COc1ccccc1N1CCN(CCCNc2cc(=O)n(C)c(=O)n2C)CC1,inactive,,inactive,inactive,inactive,inactive,inactive,inactive,inactive,inactive,inactive,inactive,inactive,inactive,inactive,
N[C@H](CSC(c1ccccc1)(c1ccccc1)c1ccccc1)C(=O)O,inactive,inactive,inactive,inactive,inactive,18.7 µM (active),5.26 µM (active),,,,,,,,,
O=C1c2c(O)cc(O)cc2O[C@H](c2cc(O)c(O)c(O)c2)[C@H]1O,inactive,inactive,inactive,inactive,inactive,,inactive,,,,,,,,,
CC(C)(C)Cn1c(N)nc2ccc(-c3[nH]c(C(C)(C)C)nc3-c3ccc(F)cc3)nc21,inactive,13.2 µM (active),20.9 µM (active) and 23.1 µM (active),,29.4 µM (active),23.5 µM (active),,,,,,,,,,
CCN1CCC[C@H]1CNC(=O)c1cc(S(N)(=O)=O)ccc1OC,inactive,,inactive,inactive,inactive,inactive,inactive,inactive,inactive,inactive,inactive,inactive,inactive,inactive,inactive,inactive
CC=CCC=CCCC(=O)[C@H]1O[C@@H]1C(N)=O,inactive,,inactive,inactive,inactive,inactive,,,,,,,,,,
CC(=O)O[C@]1(C(C)=O)CC[C@@H]2[C@@H]3C[C@H](C)C4=CC(=O)CC[C@]4(C)[C@H]3CC[C@@]21C,inactive,,inactive,,inactive,,inactive,,,,,,,,,inactive
CCC(=O)NC[C@H](Cc1ccc(OCCc2nc(-c3ccccc3)oc2C)cc1)NC(C)=CC(=O)c1ccc(C(F)(F)F)cc1,inactive,,inactive,16.6 µM (active),inactive,,3.32 µM (active),,,,,,,,,inactive
COC[C@@H](c1ccc(C(F)(F)F)cc1)N1CCN(C2(C)CCN(C(=O)c3c(C)ncnc3C)CC2)C[C@H]1C,inactive,,inactive,inactive,inactive,,,,,,,,,,,
O=C(O)c1cc(-c2ccccc2)nc2ccccc12,inactive,,inactive,inactive,inactive,inactive,inactive,inactive,,,,,,,,
